Source: PubChem (National Center for Advancing Translational Sciences (NCATS))
In the library only some 2.9% were active in any assay of this set; here they are far more common.
SNCA viab count: counter-screen for SNCA expression inhibitors: cell viability | HEK-293-SNCA-luc viability, GF-AFC fluorescence, 24 h | Potency, µM (doses to about 57.1 µM), hits mostly cytotoxic | 0.12% of 150,000 active | AID 1671193; also: nearly all actives have a fitted effect of over 30% in size
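Cytotoxicity counterscreen: after 24 h compound treatment of genome-edited SNCA-luciferase HEK-293 cells, live-cell protease substrate GF-AFC read by fluorescence after 30 min; activity scaled between DMSO (0%) and medium-only (-100%), curves Hill-fitted.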
KDM5B inh: KDM5B demethylase inhibition; Q9UGL1; KDM5B demethylase, FDH-coupled NADH fluorescence (FDH is formaldehyde dehydrogenase); Potency, µM (titrated, usually from 57.7 µM), actives largely listed as inhibitors; 2.6% of 220,000 active; AID 1347165; also: nearly all actives have a fitted effect of over 70% in size
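Compound dilutions met 200 nM (final) KDM5BΔAP for 10 min at room temperature before substrate addition. The substrate mix held 12.5 µM H3K4me3 with cofactors 25 µM α-ketoglutarate and 50 µM Fe²⁺. NADH signal gain over 30 min defined activity.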
SNCA expr inh: SNCA gene expression inhibition; AID 1671194; Potency, µM (top dose mostly 57.2 µM), usual class: inhibitors; HEK-293 SNCA-luciferase knock-in, luminescence, 24 h; 0.17% of 140,000 active; also: nearly all actives have a fitted effect of over 45% in size
IP6K1 inh: blocks human inositol hexakisphosphate kinase 1. IP6K1 kinase, ADP-Glo luminescence, 2 h; hits give low values. activity change, % (series mostly up to about 58 µM). 0.81% of 140,000 active. AID 1645851; in the data active = activity change below about -25%
Target sequence (Q92551 whole entry, looked up): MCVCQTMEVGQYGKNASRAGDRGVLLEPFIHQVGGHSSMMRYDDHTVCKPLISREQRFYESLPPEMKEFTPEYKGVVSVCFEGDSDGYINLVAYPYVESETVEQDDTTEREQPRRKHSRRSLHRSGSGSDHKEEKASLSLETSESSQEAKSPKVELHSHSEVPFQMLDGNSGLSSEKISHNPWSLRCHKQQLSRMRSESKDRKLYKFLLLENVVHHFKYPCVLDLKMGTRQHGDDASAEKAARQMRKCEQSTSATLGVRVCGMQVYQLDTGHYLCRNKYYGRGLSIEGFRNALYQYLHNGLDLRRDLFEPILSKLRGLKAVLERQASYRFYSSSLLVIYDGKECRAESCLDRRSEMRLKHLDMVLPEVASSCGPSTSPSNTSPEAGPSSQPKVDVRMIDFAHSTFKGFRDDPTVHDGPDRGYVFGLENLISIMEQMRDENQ
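ADP-Glo luminescence measures ADP made by human IP6K1 during a 2 h RT reaction with ATP/IP6 (mix at 1.3 mM/130 uM); top library doses 57.5 and 19.1 uM final.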
Numbers stand for hits. Unless noted, calls follow the shape of the dose curve; as a rule, active = well fitted curve in the direction sought with a large enough effect; inconclusive = small, poorly fitted or top-dose-only effect, or another doubt; inactive = no such curve, though single readings can be large; an effect the other way counts as inactive or inconclusive.

`C[C@@]12CO[C@@H](COc3ccccc3)O[C@@H]1CC[C@]1(C)C2CC[C@@H](O)[C@H]1CC(=O)NCc1cc(F)cc(F)c1` (some centres undefined) gave SNCA viab count inactive, KDM5B inh inactive, SNCA expr inh inconclusive and IP6K1 inh inactive.
For O=C1Nc2ccc(/C=C/c3ccccc3)cc2C(=O)N2C[C@H](O)C[C@@H]12 the results were SNCA viab count inactive, KDM5B inh 28µM, SNCA expr inh inactive and IP6K1 inh inactive.
Screening COc1cccc(CN2CCCCCNC(=O)[C@@H]3CCC[C@@H]32)c1 returned SNCA viab count inactive, KDM5B inh 20µM, SNCA expr inh inactive and IP6K1 inh inactive.
Screening CCOc1cc(/C=C/C(=O)O)ccc1OCc1ccc2ccccc2c1 returned KDM5B inh inactive.
FC(F)(F)c1ccc(N2CCC(N[C@@H]3C[C@@H]4OCC[C@@H]43)CC2)nc1 was read as SNCA viab count inactive, KDM5B inh 20µM, SNCA expr inh inactive and IP6K1 inh inactive.
For COc1cc(F)ccc1-c1cc(C(=O)NCc2cccnc2)c2c(c1)ncn2C the results were SNCA viab count inactive, KDM5B inh 35.5µM, SNCA expr inh inactive and IP6K1 inh inactive.
Screening Cn1nc(C(=O)NC2CCc3nn(CC4CC4)c(=O)n3CC2)c2ccccc21 (centres undefined) returned SNCA viab count inactive, KDM5B inh 28.2µM, SNCA expr inh inactive and IP6K1 inh inactive.
`O=C(Cn1ccn2nc(-c3ccccc3)c(CO)c2c1=O)Nc1ccc(Cl)cc1` gave SNCA viab count inactive, KDM5B inh 28.2µM, SNCA expr inh inactive and IP6K1 inh inactive.
Screening O=C(Cn1ccn2nc(-c3ccccc3)c(CO)c2c1=O)Nc1ccc(Br)cc1 returned SNCA viab count inactive, KDM5B inh inconclusive, SNCA expr inh inactive and IP6K1 inh inactive.
Cc1cc(C)c(CNC(=O)c2cc(-c3ccccc3)cc3c2OCCN3C)c(=O)[nH]1 was read as SNCA viab count inactive, KDM5B inh 32µM, SNCA expr inh inactive and IP6K1 inh inactive.
`CCCCCCCCCCCCSCCO` gave KDM5B inh inactive.
COc1ccc(C(=O)N2C[C@@H]3C[C@H](C2)c2ccc(-c4ccc5ccccc5c4)c(=O)n2C3)cc1 was read as SNCA viab count inactive, KDM5B inh 28.2µM, SNCA expr inh inactive and IP6K1 inh inactive.
COC(=O)CNC(=O)c1cc(Br)cn2ccnc12 was read as SNCA viab count inactive, KDM5B inh 32µM, SNCA expr inh inactive and IP6K1 inh inactive.
For Cn1cc(-c2cn(C)c(=O)n3cc(CNc4ccccc4)nc23)cn1 the results were SNCA viab count inactive, KDM5B inh inactive, SNCA expr inh inactive and IP6K1 inh inactive.
For C[C@@H](NC(=O)/C(C#N)=C/c1ccc(O)c(O)c1)c1ccccc1 the results were SNCA viab count inactive and SNCA expr inh inactive.
Screening Cc1cnc(NC(=O)c2nn(C(C)C)c(=O)c3ccccc23)s1 returned KDM5B inh inactive.
c1ccc(-c2ccc(N3CC4(CCNCC4)C3)cc2)cc1 was read as SNCA viab count 32µM and SNCA expr inh inconclusive.
For CC(=O)N1Cc2ccccc2CC2(CCCCN2CC2CCCC2)C1 (centres undefined) the results were SNCA viab count inactive, KDM5B inh 50µM, SNCA expr inh inactive and IP6K1 inh inactive.
For Cc1noc(C)c1-c1cc2cc(CO)oc2c(NC2CCOCC2)n1 the results were SNCA viab count inactive, KDM5B inh 35µM, SNCA expr inh inactive and IP6K1 inh inactive.
`CN1CC2(CCCN(CC3CC3)C2)c2cc(C(=O)N3CC(O)C3)ccc21` (centres undefined) gave SNCA viab count inactive, KDM5B inh inconclusive, SNCA expr inh inactive and IP6K1 inh inactive.
For CCN(CC)c1cc(CCC(=O)NCCCN2CCN(C)CC2)ccn1 the results were SNCA viab count inactive, KDM5B inh 25.1µM, SNCA expr inh inactive and IP6K1 inh inactive.
Screening O=C(NCc1ccc(F)cc1)C1CCc2nnc(-c3cccc(C(F)(F)F)c3)n21 (centres undefined) returned SNCA viab count inactive, SNCA expr inh inactive and IP6K1 inh inactive.
For COc1ccc(N2C(=O)C3(CCCCC3)C2C(=O)NCCCN2CCCC2)cc1 (centres undefined) the results were SNCA viab count inactive, KDM5B inh inactive, SNCA expr inh inactive and IP6K1 inh inactive.
Screening CNc1cc2[nH]c(=O)n(-c3ccc(NC(=O)NS(=O)(=O)c4ccc(Cl)s4)cc3)c(=O)c2cc1F returned SNCA viab count inactive and IP6K1 inh inactive.
Screening COC(=O)CNC(=O)c1nc(-c2ccccc2)c2ccccn12 returned SNCA viab count inactive, KDM5B inh inactive, SNCA expr inh inactive and IP6K1 inh inactive.
`COC(=O)CNC(=O)c1cc(-c2ccc(Cl)nc2)nc2c1cnn2C` gave SNCA viab count inactive, KDM5B inh 79µM, SNCA expr inh inactive and IP6K1 inh inactive.
